In one experiment the target is T1, Aspartate--tRNA(Asp/Asn) ligase (Mycobacterium tuberculosis (strain ATCC 25618 / H37Rv)) (UniProt P9WFW3). Note: in the data most compounds retested in dose-response had high values.
T1 sequence (whole entry): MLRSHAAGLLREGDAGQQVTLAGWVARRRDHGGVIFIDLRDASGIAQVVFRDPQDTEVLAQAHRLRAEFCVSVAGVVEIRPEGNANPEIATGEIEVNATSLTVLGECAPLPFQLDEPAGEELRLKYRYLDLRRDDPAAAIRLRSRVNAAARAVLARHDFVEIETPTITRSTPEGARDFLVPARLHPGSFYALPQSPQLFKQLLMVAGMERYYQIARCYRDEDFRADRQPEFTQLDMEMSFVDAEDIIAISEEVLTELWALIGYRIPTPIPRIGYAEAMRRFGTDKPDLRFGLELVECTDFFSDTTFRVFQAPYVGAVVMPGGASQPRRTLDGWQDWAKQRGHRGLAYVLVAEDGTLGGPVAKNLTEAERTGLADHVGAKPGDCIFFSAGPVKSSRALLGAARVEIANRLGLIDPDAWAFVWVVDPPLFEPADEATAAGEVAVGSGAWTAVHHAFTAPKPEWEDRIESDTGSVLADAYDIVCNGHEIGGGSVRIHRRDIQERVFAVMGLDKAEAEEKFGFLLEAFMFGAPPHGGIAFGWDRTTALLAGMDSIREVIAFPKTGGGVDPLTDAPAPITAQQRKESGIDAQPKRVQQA
As to the kind of experiment: Assay for Asp RNA synthetase-1 from Mycobacterium tuberculosis. Type of experiment: functional. Further details: scale not given: direction of the effect not stated beside the values. To be noted: 30 µM.
On to `Cc1ccc(NC(=O)c2n[nH]c(-n3cnnc3)n2)cc1C`, for which the Percent Effect is 4.15%.

For the compound `CCc1cccc(OCC(=O)N2CCCC(n3cncn3)C2)c1` (stereo not given), the Percent Effect is -0.88%.

For the compound `CCn1cc(CN2CCCn3nc(CCC(=O)NCCO)cc3C2)cn1`, the Percent Effect stood at 0.624%.

Regarding `O=C1NC2(CCN(Cc3cccnc3)CC2)CC1c1ccncc1` (stereo not given), the Percent Effect came to 7.31%.

Take `CC(CN1CCOCC1)NC(=O)NCc1ccc(Cl)s1` (stereo not given): the Percent Effect worked out at 2.25%.

Take `COCc1nc(C(=O)N2CCCC2c2noc(C(C)C)n2)cs1` (stereo not given): the Percent Effect is 2.63%.

Consider `CS(=O)(=O)NC[C@]12COC[C@H]1CN(C(=O)Cc1ccccc1F)C2`, for which the Percent Effect was determined as 6.16%.

`CC(=O)N1CC(=O)N(c2cnn(C)c2)CC12CCN(Cc1ccoc1)C2` (stereo not given): the Percent Effect is -2.35%.

Consider `Cc1cc(C)n(CC2CCCN2Cc2c(C)noc2C)n1` (stereo not given), for which the Percent Effect is -2.12%.

As for `CCOc1cccc(C(C)NC(=O)N2CCC(C(N)=O)CC2)c1` (stereo not given), the Percent Effect was -2%.

Turning to `O=C(Cn1nc2c(cc1=O)CCCC2)N[C@@H](C(=O)O)c1ccccc1`, the Percent Effect was -1.42%.

As for `COCCN1CCC(NC(=O)C2(c3cc(C)cc(C)c3)CC2)CC1`, the Percent Effect was -4.05%.

On to `O=C(NCC(O)CN1CCc2ccccc2C1)Nc1cccnc1` (stereo not given), for which the Percent Effect is -0.98%.

For the compound `COCc1ncn2c1CN(C(=O)C1CC=CC1)CC2`, the Percent Effect was 1.48%.

`O=C(c1cccnc1)N1CCCC2(CCN(c3ccsc3)C2=O)C1` (stereo not given): the Percent Effect was 7.21%.

As for `CN(Cc1ccsc1)C(=O)CN1CCOC(Cn2cccn2)C1` (stereo not given), the Percent Effect was found to be 0.463%.

For `Cc1cnn(C2CCCN(C(=O)c3ccnc(N(C)C)c3)C2)c1` (stereo not given), the Percent Effect is -5.57%.

`Cn1cc(CN2CCc3c(nc(-c4ccccn4)[nH]c3=O)C2)cn1`: the Percent Effect was -3.63%.

Regarding `COCCC(=O)N1CC2(CCN(Cc3cccc(Cl)c3)CC2)C1`, the Percent Effect is -1.46%.

In the case of `Cc1ccccc1C1(CNc2nnc(C)c(C)c2C#N)CCOCC1`, the Percent Effect was 2.96%.

For `O=C(C1CC1)N1CCC(c2nc(O)c3c(n2)CCN(C2CCCC2)C3)C1` (stereo not given), the Percent Effect is -2.25%.

As to `Cc1cnccc1CN1C[C@@H](O)[C@H](Oc2ccccc2)C1`, the Percent Effect is 0.283%.

Take `CN(c1ccc(F)c(F)c1)S(=O)(=O)c1cc(C(=O)O)cs1`: the Percent Effect worked out at 1.3%.

For `CCCc1n[nH]c(C2CN(CCCOc3ccccc3)CCO2)n1` (stereo not given), the Percent Effect is 0.946%.

`CCN(Cc1ccc(OC)c(F)c1)C(=O)c1ccc(C)[nH]c1=O`: the Percent Effect is -0.589%.

With `CN1CCN(Cc2nc3ccccc3[nH]2)[C@H]2CS(=O)(=O)C[C@H]21`, the Percent Effect was 8.03%.

With `CC(C)c1noc(C(C)N2CCN(Cc3ccco3)CC2)n1` (stereo not given), the Percent Effect stood at 0.141%.

Regarding `COc1cccc(CN2CCC(c3cc(O)nc(C)n3)C2)c1` (stereo not given), the Percent Effect is -3.62%.

Consider `CCn1c(N)nc2cc(C(=O)NCCc3ccccc3C)cnc21`, for which the Percent Effect is 7.33%.

In the case of `CC(=O)N1CCN(S(=O)(=O)c2ccc(C)c(F)c2)CC1`, the Percent Effect was -1.95%.

On to `CCCNC(=O)c1sccc1N(C)S(=O)(=O)c1ccc(Cl)cc1`, for which the Percent Effect worked out at 12.9%.

As for `CCOCC(=O)N1C[C@@H]2COC[C@H](c3nc(C)no3)[C@@H]2C1`, the Percent Effect is 2.15%.

Take `COc1cccc2c1OCC(NC(=O)NCc1cccs1)C2` (stereo not given): the Percent Effect stood at 1.53%.

As to `CC1=Nc2c(c(=O)[nH]n2C2CCOCC2)C(c2cccc(Br)c2)S1` (stereo not given), the Percent Effect was 0.0871%.

For `O=C1CC(c2cccnc2)C2(CCN(C(=O)c3ccncc3)CC2)N1` (stereo not given), the Percent Effect was -5.73%.

For `Cc1cnn(CC2CN(CC(=O)Nc3nnc(C)s3)CCO2)c1` (stereo not given), the Percent Effect was -4.68%.

In the case of `Cc1ccc([C@@H]2CN(S(=O)(=O)c3cccs3)C[C@H]2N(C)C)cc1`, the Percent Effect is -0.804%.

With `CCn1ccnc1CN1CCN(CC(=O)NC(=O)NC2CC2)CC1`, the Percent Effect is -2.79%.

In the case of `CCn1cc(NC(=O)NCC(c2cccc(F)c2)N(C)C)cn1` (stereo not given), the Percent Effect is -4.28%.

Turning to `CN1CCc2onc(CNc3ncccn3)c2C1`, the Percent Effect came out at 6.7%.

The target of the next experiment is Shiga toxin 2 (Escherichia coli O157:H7) (UniProt P09385+P09386). As to the kind of experiment: E. coli 0.157:H7 Shiga Toxin SOP - stx2 screening assay. The conditions noted are these: 30 µM. Type of experiment: functional. Further details: scale not given: direction of the effect not stated beside the values.
As to `Cc1ccc(NC(=O)c2n[nH]c(-n3cnnc3)n2)cc1C`, the Percent Effect was -18.5%.

Take `CCc1cccc(OCC(=O)N2CCCC(n3cncn3)C2)c1` (stereo not given): the Percent Effect came out at 26%.

As to `CCn1cc(CN2CCCn3nc(CCC(=O)NCCO)cc3C2)cn1`, the Percent Effect was -51%.

For the compound `O=C1NC2(CCN(Cc3cccnc3)CC2)CC1c1ccncc1` (stereo not given), the Percent Effect is -19.6%.

As to `CC(CN1CCOCC1)NC(=O)NCc1ccc(Cl)s1` (stereo not given), the Percent Effect is -2.94%.

Regarding `COCc1nc(C(=O)N2CCCC2c2noc(C(C)C)n2)cs1` (stereo not given), the Percent Effect was -5.18%.

As for `CS(=O)(=O)NC[C@]12COC[C@H]1CN(C(=O)Cc1ccccc1F)C2`, the Percent Effect was -11.5%.

As to `CC(=O)N1CC(=O)N(c2cnn(C)c2)CC12CCN(Cc1ccoc1)C2` (stereo not given), the Percent Effect came out at 0.489%.

`Cc1cc(C)n(CC2CCCN2Cc2c(C)noc2C)n1` (stereo not given): the Percent Effect is -12.7%.

On to `CCOc1cccc(C(C)NC(=O)N2CCC(C(N)=O)CC2)c1` (stereo not given), for which the Percent Effect was found to be 11.2%.

Turning to `O=C(Cn1nc2c(cc1=O)CCCC2)N[C@@H](C(=O)O)c1ccccc1`, the Percent Effect was -35.6%.

In the case of `COCCN1CCC(NC(=O)C2(c3cc(C)cc(C)c3)CC2)CC1`, the Percent Effect came to 22.9%.

Regarding `O=C(NCC(O)CN1CCc2ccccc2C1)Nc1cccnc1` (stereo not given), the Percent Effect was -22.8%.

For `COCc1ncn2c1CN(C(=O)C1CC=CC1)CC2`, the Percent Effect is 0.0561%.

For `O=C(c1cccnc1)N1CCCC2(CCN(c3ccsc3)C2=O)C1` (stereo not given), the Percent Effect is -14.1%.

`CN(Cc1ccsc1)C(=O)CN1CCOC(Cn2cccn2)C1` (stereo not given): the Percent Effect is -18.6%.

With `Cc1cnn(C2CCCN(C(=O)c3ccnc(N(C)C)c3)C2)c1` (stereo not given), the Percent Effect is -16.8%.

`Cn1cc(CN2CCc3c(nc(-c4ccccn4)[nH]c3=O)C2)cn1`: the Percent Effect is -0.78%.

Turning to `COCCC(=O)N1CC2(CCN(Cc3cccc(Cl)c3)CC2)C1`, the Percent Effect is -17.6%.

For the compound `Cc1ccccc1C1(CNc2nnc(C)c(C)c2C#N)CCOCC1`, the Percent Effect was found to be 18.2%.

In the case of `O=C(C1CC1)N1CCC(c2nc(O)c3c(n2)CCN(C2CCCC2)C3)C1` (stereo not given), the Percent Effect is -11.5%.

`Cc1cnccc1CN1C[C@@H](O)[C@H](Oc2ccccc2)C1`: the Percent Effect is -4.47%.

In the case of `CN(c1ccc(F)c(F)c1)S(=O)(=O)c1cc(C(=O)O)cs1`, the Percent Effect was determined as 20.8%.

For `CCCc1n[nH]c(C2CN(CCCOc3ccccc3)CCO2)n1` (stereo not given), the Percent Effect was 5.54%.

In the case of `CCN(Cc1ccc(OC)c(F)c1)C(=O)c1ccc(C)[nH]c1=O`, the Percent Effect was determined as 30.6%.

Turning to `CN1CCN(Cc2nc3ccccc3[nH]2)[C@H]2CS(=O)(=O)C[C@H]21`, the Percent Effect is -6.1%.

For the compound `CC(C)c1noc(C(C)N2CCN(Cc3ccco3)CC2)n1` (stereo not given), the Percent Effect was determined as 13.9%.

As for `COc1cccc(CN2CCC(c3cc(O)nc(C)n3)C2)c1` (stereo not given), the Percent Effect was -14.1%.

Turning to `CCn1c(N)nc2cc(C(=O)NCCc3ccccc3C)cnc21`, the Percent Effect is -69.2%.

On to `CC(=O)N1CCN(S(=O)(=O)c2ccc(C)c(F)c2)CC1`, for which the Percent Effect was -12.2%.

In the case of `CCCNC(=O)c1sccc1N(C)S(=O)(=O)c1ccc(Cl)cc1`, the Percent Effect was -24.4%.

Take `CCOCC(=O)N1C[C@@H]2COC[C@H](c3nc(C)no3)[C@@H]2C1`: the Percent Effect was -13.8%.

Take `COc1cccc2c1OCC(NC(=O)NCc1cccs1)C2` (stereo not given): the Percent Effect came out at 3.63%.

On to `CC1=Nc2c(c(=O)[nH]n2C2CCOCC2)C(c2cccc(Br)c2)S1` (stereo not given), for which the Percent Effect was 15%.

As to `O=C1CC(c2cccnc2)C2(CCN(C(=O)c3ccncc3)CC2)N1` (stereo not given), the Percent Effect came to 7.39%.

Take `Cc1cnn(CC2CN(CC(=O)Nc3nnc(C)s3)CCO2)c1` (stereo not given): the Percent Effect is 7.65%.

As for `Cc1ccc([C@@H]2CN(S(=O)(=O)c3cccs3)C[C@H]2N(C)C)cc1`, the Percent Effect amounted to 19.8%.

`CCn1ccnc1CN1CCN(CC(=O)NC(=O)NC2CC2)CC1`: the Percent Effect was 24.4%.

As to `CCn1cc(NC(=O)NCC(c2cccc(F)c2)N(C)C)cn1` (stereo not given), the Percent Effect is 21.4%.

Take `CN1CCc2onc(CNc3ncccn3)c2C1`: the Percent Effect was -1.52%.
